Source: publication PMC5700166

Experiments:
Assay in all cases: protein-binding microarray (PBM); PBM: ~300 nM protein, 6 mM HEPES pH 7.8, 80 mM KCl, 0.5 mM EDTA, 0.5 mM EGTA, 6% glycerol, 35 ng/ul poly-dIdC, 1% milk, 1 h, room temperature; Ap Aiptasia and Nv Nematostella (sea anemones) / Co Capsaspora / Aq Amphimedon (sponge) / Dm Drosophila / Hu human; RHD is the Rel homology domain; high values mean tight binding
Settings in all cases: dsDNA, one strand shown
GST-Ap-NF-kB RHD = target: T1, GST-Ap-NF-kB RHD (Exaiptasia pallida (Aiptasia), UniProt A0A913YAJ5 2-422)
T1 sequence: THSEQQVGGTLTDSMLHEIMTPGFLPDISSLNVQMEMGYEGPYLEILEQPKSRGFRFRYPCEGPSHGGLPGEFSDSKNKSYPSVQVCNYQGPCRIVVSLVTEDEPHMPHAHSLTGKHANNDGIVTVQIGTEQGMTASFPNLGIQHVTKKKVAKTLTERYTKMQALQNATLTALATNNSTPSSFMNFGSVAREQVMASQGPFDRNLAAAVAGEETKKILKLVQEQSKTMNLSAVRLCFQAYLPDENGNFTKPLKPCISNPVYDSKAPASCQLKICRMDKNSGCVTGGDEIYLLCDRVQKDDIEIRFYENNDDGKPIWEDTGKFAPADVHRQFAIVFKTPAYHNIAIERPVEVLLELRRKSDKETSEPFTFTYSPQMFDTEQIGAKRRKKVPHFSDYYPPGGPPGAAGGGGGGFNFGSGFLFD

[1] = target: T2, GST-Nv-NF-kB (Cys allele) (Nematostella vectensis, UniProt E5G601 2-411)
T2 sequence: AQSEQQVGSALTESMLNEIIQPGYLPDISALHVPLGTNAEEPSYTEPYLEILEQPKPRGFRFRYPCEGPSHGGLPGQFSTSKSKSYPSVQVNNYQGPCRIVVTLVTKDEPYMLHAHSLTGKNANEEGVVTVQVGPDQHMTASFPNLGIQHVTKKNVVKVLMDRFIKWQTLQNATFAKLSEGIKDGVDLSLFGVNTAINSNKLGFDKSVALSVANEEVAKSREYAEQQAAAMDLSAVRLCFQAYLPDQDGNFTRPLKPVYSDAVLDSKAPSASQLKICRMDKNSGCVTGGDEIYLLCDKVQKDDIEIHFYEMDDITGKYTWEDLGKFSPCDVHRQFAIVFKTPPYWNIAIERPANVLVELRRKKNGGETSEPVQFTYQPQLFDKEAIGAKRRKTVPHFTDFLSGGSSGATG

GST-Co-NF-kB = target: T3, GST-Co-NF-kB (Capsaspora owczarzaki, UniProt F1ARL5 200-546)
T3 sequence: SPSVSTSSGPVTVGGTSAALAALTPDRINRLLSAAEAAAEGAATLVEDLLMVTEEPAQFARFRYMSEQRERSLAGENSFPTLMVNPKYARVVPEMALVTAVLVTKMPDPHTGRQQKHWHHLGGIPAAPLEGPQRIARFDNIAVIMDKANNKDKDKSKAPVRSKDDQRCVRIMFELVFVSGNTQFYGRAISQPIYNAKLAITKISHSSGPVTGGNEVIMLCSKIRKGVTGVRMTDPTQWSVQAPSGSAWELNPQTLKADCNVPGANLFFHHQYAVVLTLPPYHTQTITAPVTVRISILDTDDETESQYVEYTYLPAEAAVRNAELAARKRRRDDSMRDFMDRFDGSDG

GST-Aq-NF-kB = target: T4, GST-Aq-NF-kB (Amphimedon queenslandica, UniProt A9Y5G7 2-389)
T4 sequence: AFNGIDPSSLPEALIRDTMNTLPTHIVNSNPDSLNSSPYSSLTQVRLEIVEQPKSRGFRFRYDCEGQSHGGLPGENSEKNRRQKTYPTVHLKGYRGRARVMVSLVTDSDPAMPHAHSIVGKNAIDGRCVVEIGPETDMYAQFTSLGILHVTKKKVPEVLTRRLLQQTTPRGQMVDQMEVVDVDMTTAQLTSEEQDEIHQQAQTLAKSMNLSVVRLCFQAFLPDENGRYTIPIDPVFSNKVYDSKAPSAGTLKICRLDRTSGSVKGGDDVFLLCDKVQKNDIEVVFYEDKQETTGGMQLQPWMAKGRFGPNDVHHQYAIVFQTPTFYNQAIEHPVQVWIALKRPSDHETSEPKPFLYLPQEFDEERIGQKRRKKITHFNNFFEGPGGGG

GST-Dm-Relish = target: T5, GST-Dm-Relish (Drosophila melanogaster, UniProt Q94527 99-473)
T5 sequence: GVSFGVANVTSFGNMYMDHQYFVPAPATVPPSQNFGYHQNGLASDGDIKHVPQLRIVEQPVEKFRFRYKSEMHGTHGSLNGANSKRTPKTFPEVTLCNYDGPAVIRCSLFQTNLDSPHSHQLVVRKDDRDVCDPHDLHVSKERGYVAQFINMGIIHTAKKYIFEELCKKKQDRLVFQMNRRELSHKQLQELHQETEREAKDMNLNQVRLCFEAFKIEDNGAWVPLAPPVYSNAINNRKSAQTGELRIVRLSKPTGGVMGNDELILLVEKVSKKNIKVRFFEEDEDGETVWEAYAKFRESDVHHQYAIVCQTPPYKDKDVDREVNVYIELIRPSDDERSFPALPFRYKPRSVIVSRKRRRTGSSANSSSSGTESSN

CCGATTAACATCACCCAGTTCCCTGATGTTAATCGGGTCTTGATTCGCTTGACGCTGCTG
binding signal (GST-Ap-NF-kB RHD): 1.22 z-score | binding signal [1]: 1.21 z-score | binding signal (GST-Co-NF-kB): 1.44 z-score | binding signal (GST-Aq-NF-kB): 1.7 z-score

CCGATTAACATCAGGGAAAAGGATGATGTTAATCGGGTCTTGATTCGCTTGACGCTGCTG
binding signal (GST-Ap-NF-kB RHD): 1.79 z-score | binding signal [1]: 3.4 z-score | binding signal (GST-Co-NF-kB): 2.73 z-score | binding signal (GST-Aq-NF-kB): 2.41 z-score

CCGATTAACATCACATGGGAAACTGATGTTAATCGGGTCTTGATTCGCTTGACGCTGCTG
binding signal (GST-Ap-NF-kB RHD): 1.24 z-score | binding signal [1]: 2.14 z-score | binding signal (GST-Co-NF-kB): 2.48 z-score | binding signal (GST-Aq-NF-kB): 1.58 z-score

CCGATTAACATCATCTGGGAAAATGATGTTAATCGGGTCTTGATTCGCTTGACGCTGCTG
binding signal (GST-Ap-NF-kB RHD): 1.33 z-score | binding signal [1]: 2.91 z-score | binding signal (GST-Co-NF-kB): 3.73 z-score | binding signal (GST-Aq-NF-kB): 1.45 z-score

CCGATTAACATCATGCCCGGGAATGATGTTAATCGGGTCTTGATTCGCTTGACGCTGCTG
binding signal (GST-Ap-NF-kB RHD): 1.55 z-score | binding signal [1]: 1.27 z-score | binding signal (GST-Co-NF-kB): 3.51 z-score | binding signal (GST-Aq-NF-kB): 2.72 z-score

CCGATTAACATCACCTTGGGAAATGATGTTAATCGGGTCTTGATTCGCTTGACGCTGCTG
binding signal (GST-Ap-NF-kB RHD): 1.21 z-score | binding signal [1]: 1.7 z-score | binding signal (GST-Co-NF-kB): 2.79 z-score | binding signal (GST-Aq-NF-kB): 1.62 z-score

CCGATTAACATCAAGCGTTTCCCTGATGTTAATCGGGTCTTGATTCGCTTGACGCTGCTG
binding signal (GST-Ap-NF-kB RHD): 2.29 z-score | binding signal [1]: 3.6 z-score | binding signal (GST-Co-NF-kB): 2.62 z-score | binding signal (GST-Aq-NF-kB): 2.82 z-score

CCGATTAACATCAGGAGTCTCCCTGATGTTAATCGGGTCTTGATTCGCTTGACGCTGCTG
binding signal (GST-Ap-NF-kB RHD): 1.69 z-score | binding signal [1]: 2.44 z-score | binding signal (GST-Co-NF-kB): 2.17 z-score | binding signal (GST-Aq-NF-kB): 5.28 z-score

CCGATTAACATCAGGGAAAGGTATGATGTTAATCGGGTCTTGATTCGCTTGACGCTGCTG
binding signal (GST-Ap-NF-kB RHD): 2.16 z-score | binding signal [1]: 3.44 z-score | binding signal (GST-Co-NF-kB): 2.67 z-score | binding signal (GST-Aq-NF-kB): 3.59 z-score

CCGATTAACATCAAATGTGGGAATGATGTTAATCGGGTCTTGATTCGCTTGACGCTGCTG
binding signal (GST-Ap-NF-kB RHD): 1.11 z-score | binding signal [1]: 1.53 z-score | binding signal (GST-Co-NF-kB): 3.07 z-score | binding signal (GST-Aq-NF-kB): 2.21 z-score

CCGATTAACATCAACATGGGAAATGATGTTAATCGGGTCTTGATTCGCTTGACGCTGCTG
binding signal (GST-Ap-NF-kB RHD): 1.54 z-score | binding signal [1]: 2.51 z-score | binding signal (GST-Co-NF-kB): 1.82 z-score | binding signal (GST-Aq-NF-kB): 1.66 z-score

CCGATTAACATCAACAGGGAAAATGATGTTAATCGGGTCTTGATTCGCTTGACGCTGCTG
binding signal (GST-Ap-NF-kB RHD): 3.23 z-score | binding signal [1]: 4.25 z-score | binding signal (GST-Co-NF-kB): 2.91 z-score | binding signal (GST-Dm-Relish): 1.32 z-score | binding signal (GST-Aq-NF-kB): 3.33 z-score

CCGATTAACATCAGGGGTTTCACTGATGTTAATCGGGTCTTGATTCGCTTGACGCTGCTG
binding signal (GST-Ap-NF-kB RHD): 3.56 z-score | binding signal [1]: 3.24 z-score | binding signal (GST-Co-NF-kB): 2.93 z-score | binding signal (GST-Dm-Relish): 7.34 z-score | binding signal (GST-Aq-NF-kB): 4.84 z-score

CCGATTAACATCAGGAGTTTCCCTGATGTTAATCGGGTCTTGATTCGCTTGACGCTGCTG
binding signal (GST-Ap-NF-kB RHD): 4.6 z-score | binding signal [1]: 6.51 z-score | binding signal (GST-Co-NF-kB): 3.2 z-score | binding signal (GST-Dm-Relish): 4.94 z-score | binding signal (GST-Aq-NF-kB): 8.06 z-score

CCGATTAACATCAGGGGAAGGGATGATGTTAATCGGGTCTTGATTCGCTTGACGCTGCTG
binding signal (GST-Ap-NF-kB RHD): 4.77 z-score | binding signal [1]: 4.77 z-score | binding signal (GST-Co-NF-kB): 3.96 z-score | binding signal (GST-Dm-Relish): 1.68 z-score | binding signal (GST-Aq-NF-kB): 3.89 z-score

CCGATTAACATCAGAATTCCCACTGATGTTAATCGGGTCTTGATTCGCTTGACGCTGCTG
binding signal (GST-Ap-NF-kB RHD): 2.58 z-score | binding signal [1]: 4.12 z-score | binding signal (GST-Co-NF-kB): 2.92 z-score | binding signal (GST-Dm-Relish): 4.09 z-score | binding signal (GST-Aq-NF-kB): 3.19 z-score

CCGATTAACATCAGGGGCTACCCTGATGTTAATCGGGTCTTGATTCGCTTGACGCTGCTG
binding signal (GST-Ap-NF-kB RHD): 4.03 z-score | binding signal [1]: 3.47 z-score | binding signal (GST-Co-NF-kB): 1.76 z-score | binding signal (GST-Dm-Relish): 3.48 z-score | binding signal (GST-Aq-NF-kB): 6.2 z-score

CCGATTAACATCAGGAGTCCCCATGATGTTAATCGGGTCTTGATTCGCTTGACGCTGCTG
binding signal (GST-Ap-NF-kB RHD): 6.21 z-score | binding signal [1]: 4.39 z-score | binding signal (GST-Co-NF-kB): 2.23 z-score | binding signal (GST-Dm-Relish): 7.3 z-score | binding signal (GST-Aq-NF-kB): 4.27 z-score

CCGATTAACATCAGGGGGGGCACTGATGTTAATCGGGTCTTGATTCGCTTGACGCTGCTG
binding signal (GST-Ap-NF-kB RHD): 4.77 z-score | binding signal [1]: 3.1 z-score | binding signal (GST-Co-NF-kB): 4.2 z-score | binding signal (GST-Dm-Relish): 4.97 z-score | binding signal (GST-Aq-NF-kB): 4.76 z-score
